Only some compounds are listed: those with a hit (about 1.5% of all), similar ones and a draw of the others.
S1P3 antagonist – blocks the human S1P3 receptor. AID 485. Q99500. 0.27% of 170,000 active. CHO S1P3 NFAT-BLA reporter, FRET fluorescence, antagonist mode. inhibition, % at 4.98 µM;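 active means inhibition above the plate cutoff, the mean inhibition of test wells on that plate plus 3 SD, cut at about 28% in these data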;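 further: cells challenged with S1P at its EC80 of 0.8 µM; blue over green emission ratio from cleaved BLA substrate after 4 h stimulation; 0% = S1P-stimulated wells and 100% = unstimulated DMSO-only wells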
Insulin prom inh – TRM-6 insulin promoter activity inhibition. 0.9% of 130,000 active. inhibition, % at 2 µM. TRM-6 cells (human fetal islet line), insulin promoter-eGFP reporter, imaging; reporter expression induced with tamoxifen;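 active means inhibition above the mean plus 3 SD, with well images judged a real hit on visual review, cut at about 60% in these data, passing the limit was not always enough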
Hsp70 activator – Hsp70 transcriptional activation, primary screen; 0.04% of 200,000 active; activation, % at 10 µM; HeLa Hsp70 promoter luciferase reporter, luminescence; scaled: vehicle 0, proteasome-inhibitor control 100%;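 active means activation above the mean across all tested compounds plus 3 SD, cutoff set per campaign, cut at about 5.5% in these data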;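 further: 100% = MG132 at 30 µM as the positive control and 0% = DMSO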
S1P4 ag – human S1P4 receptor agonism; activation, % at 4.98 µM; O95977; 0.35% of 220,000 active; AID 1509; S1P4-expressing cell line, agonist reporter assay; in the data active means activation above about 11%;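 further: 0% = DMSO vehicle and 100% = reference agonist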
Ins promoter up – MIN6 insulin promoter up-regulation | MIN6 insulin promoter-GFP reporter, high-content imaging; hits give high values | 0.3% of 190,000 active | z-score at 5 µM;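 active means z-score above 3 at 5 µM with at least 500 cells counted in the well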
S1P4 antag – blocks the human S1P4 receptor; AID 1510; inhibition, % at 4.98 µM; O95977; 0.26% of 220,000 active; S1P4-expressing cells, antagonist mode, reporter read-out; in the data active means inhibition above about 29%;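 further: 0% = wells stimulated with agonist and 100% = vehicle wells without agonist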
S1P4 ag conf – human S1P4 agonism, confirmation. activation, % at 4.98 µM. shares compounds with S1P4 ag. 7% of 740 active. AID 1523. S1P4 agonist cell-based reporter assay; in the data active means activation above about 12%;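 further: 0% = vehicle and 100% = full reference agonist response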
S1P1 agonist – counter-screen for S1P4 agonists: agonists of human S1P1; AID 1563; S1P1 agonist cell-based assay, activation; shares compounds with S1P4 ag; 4% of 740 active; activation, % at 4.98 µM; in the data active means activation above about 21%;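 further: 0% = vehicle wells and 100% = reference agonist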
Target sequence (P21453 whole entry, looked up): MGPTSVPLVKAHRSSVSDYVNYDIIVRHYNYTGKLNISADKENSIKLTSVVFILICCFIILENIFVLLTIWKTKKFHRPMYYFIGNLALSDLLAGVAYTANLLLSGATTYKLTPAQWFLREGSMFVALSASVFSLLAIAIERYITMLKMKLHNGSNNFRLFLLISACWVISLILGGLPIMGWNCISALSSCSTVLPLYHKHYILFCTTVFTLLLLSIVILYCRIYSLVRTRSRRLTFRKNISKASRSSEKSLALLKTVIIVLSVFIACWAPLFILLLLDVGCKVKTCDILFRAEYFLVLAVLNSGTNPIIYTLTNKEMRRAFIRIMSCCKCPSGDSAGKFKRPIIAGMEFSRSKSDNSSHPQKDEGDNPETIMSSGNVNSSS
* = called active by the depositor; . = not tested or not shown; ! = not active in a repeat.

SMILES	S1P3 antagonist	Insulin prom inh	Hsp70 activator	S1P4 ag	Ins promoter up	S1P4 antag	S1P4 ag conf	S1P1 agonist
CCCCNC(=O)C1CC(c2c(Cl)cccc2Cl)=NO1 (stereo not given)	.	-8.9	-0.3	13.0*	-0.39	-18.9	-2.1	-1.3
COC(=O)N/N=C(\CCC(=O)O)c1cccs1	4.3	.	.	27.2*	0.13	-15.4	-1.6	-5.6
COc1ccc(N2CCN(c3cc(C)c4ccc(O)cc4n3)CC2)cc1	-21.2	.	-0.1	0.4	-0.44	-10.1	.	.
CCCc1nnc(NC(=O)Cn2cnc3ccccc3c2=O)s1	.	.	-0.2	0.5	-0.16	3.5	.	.
COc1ccc(CCNC(=O)Nc2ccccc2[N+](=O)[O-])cc1	7.0	15.0	0.0	20.8*	.	0.8	-2.6	-1.1
CCc1ccccc1NC(=O)Nc1ccc(F)cc1F	11.9	10.0	-0.1	1.2	0.4	1.7	.	.
O=c1cc(CSc2nnc(Nc3ccccc3F)s2)nc2sccn12	3.5	.	-0.3	55.4*	0.05	0.2	-2.3	-1.3
Cc1cc(=O)oc2cc3c(cc12)OCCN3	-52.2	.	-0.4	11.5*	-0.44	-9.5	5.3	5.0
COc1ccc(NC(=O)C2CCC(C)(C(=O)O)C2(C)C)cc1 (stereo not given)	.	-21.4	-0.2	1.1	-0.13	-8.4	.	.
Clc1ccc2nc(N3CCCCC3)sc2c1	-40.6	.	0.1	0.9	-0.22	-19.2	.	.
Cn1c(SCC(=O)c2ccc3c(c2)OCO3)nnc1C1COc2ccccc2O1 (stereo not given)	12.1	.	0.0	11.3*	0.68	5.2	61.5*	-0.9
CCCc1cc(=O)[nH]c(Nc2ccc(Cl)cc2)n1	5.7	11.8	0.0	1.0	-0.06	5.1	.	.
O=C(COC(=O)c1ccc2ccccc2c1)NCCCc1ccccc1	5.8	.	-0.4	0.0	-0.17	0.6	.	.
OCCCCNCc1ccc(OCc2ccc(Cl)cc2)cc1	.	.	1.1	0.7	-1.05	9.8	.	.
Cc1oc(-c2cc(F)ccc2F)nc1CN1CCN(C)C(=O)[C@@H]1C	-5.0	-95.7	-0.2	14.9*	.	-8.2	-1.0	-7.2
COc1cc(C2NC(=O)C(C#N)=C(Nc3cccc(C)c3)S2)ccc1O (stereo not given)	-8.2	.	.	21.9*!	-0.25	11.6	-0.2	0.9
CCOc1ccc(CCNC(=O)COC(=O)c2cccc(OC)c2O)cc1OCC	4.6	.	0.0	12.8*	-0.16	-18.4	-2.8	-1.6
Cc1ccsc1/C=N\NC(=O)Cn1nnc2ccccc21	5.9	.	0.0	28.0*	-0.1	-9.2	-2.0	-6.0
Cc1ccc(C2Nc3ccccc3C(=O)N2Cc2ccco2)cc1 (stereo not given)	-36.6	21.2	0.0	0.9	1.04	-22.0	.	.
O=C(CSc1nc2ccccc2c(=O)n1CCCO)NCc1ccccc1	-5.7	.	-0.2	0.0	0.11	-3.2	.	.
CC(C)N1CCN(Cc2cccs2)CC1CCO (stereo not given)	-15.6	.	-0.1	63.9*	-1.48	7.8	-1.6	4.0
Cc1cc(C)cc(NC(=O)CSc2nnc(-c3ccc(S(=O)(=O)N4CCCC4)cc3)o2)c1	-15.6	.	-0.3	11.1*	-0.66	-13.5	-2.8	-6.4
CSc1cccc(CN2CCCC(CO)(Cc3cccc(Cl)c3)C2)c1 (stereo not given)	-4.9	-17.4	-0.2	-1.6	0.2	-6.6	.	.
Cc1ccc(NC(=O)COC(=O)[C@H](C)N2C(=O)C3CC=CCC3C2=O)cc1S(=O)(=O)N(C)C (stereo not given in full)	-22.2	-16.7	-0.3	15.6*	-0.05	-16.6	-1.1	-4.9
O=C(COC(=O)c1ccc(Br)cc1)NCc1ccccc1	-12.7	.	-0.3	15.0*	-0.05	-15.3	-1.3	7.3
Cn1c(CCc2ccccc2)nnc1SCC(=O)N1CCOCC1	.	-322.2	-0.2	-1.1	.	-15.7	.	.
Cc1ncc([N+](=O)[O-])n1CC(=O)NCCc1ccccc1	-15.1	.	-0.3	15.8*	-0.06	3.4	-0.8	-1.1
C/C=C/C=C\C(=O)Nc1cccc(C2=NOC3(C2)C[C@H](C(N)=O)N(C(=O)/C=C/C)C3)c1 (stereo not given in full)	.	.	.	.	0.07	.	.	.
CN1CCN(Cc2c(O)ccc3cc(-c4ccccn4)c(=O)oc23)CC1	-4.2	.	-0.2	18.0*	-0.07	11.1	9.7	7.2
O=C(Cc1cccs1)Nc1ccccc1NC(=O)Cc1cccs1	-30.5	0.0	1.1	-1.8	.	-11.1	.	.
